Compounds without any hit were thinned out: in the full panel of roughly 83,000, 20% have a hit.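 Plates (96-well) were seeded with cells, treated with compound at one concentration, and incubated for 48 hours before percent growth was determined.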 A number with no mark means an inactive call. Active and inactive are the calls of the source. Rule for the calls: active = growth percent below 10; inactive = the rest.
Experiments:
Assay in all cases: NCI-60 one-dose screen, 48 h (100 = growth as untreated, 0 = no growth, -100 = all killed)
Conditions in all cases: 10 µM unless noted
[1] = tested on: NCI-H23 lung
[2] = tested on: NCI-H226 lung
[3] = tested on: NCI-H322M lung
[4] = tested on: HOP-62 NSCLC
[5] = tested on: NCI-H460 lung
[6] = tested on: HOP-92 NSCLC
[7] = tested on: NCI-H522 lung
[8] = tested on: A549/ATCC NSCLC
[9] = tested on: 786-0 renal
[10] = tested on: COLO 205 colon

SMILES	growth [1]	growth [2]	growth [3]	growth [4]	growth [5]	growth [6]	growth [7]	growth [8]	growth [9]	growth [10]
CCN1C(=O)N(CC)C2SC(N/N=C/C=C/c3ccccc3OC)=NC21 (stereo not given)	30.4%	54.9%	44.8%	47.3%	2.9% (active)	39.1%	1.31% (active)	27.1%	23.8%	7.22% (active)
O=C(O)c1ccc(-n2cc(CNc3ccc(Cl)cc3)c(-c3ccc(F)cc3)n2)cc1	104%	103%	95.5%	95.8%	98.4%	117%	91.2%	85.4%	101%	119%
COc1ccc(Cn2cc3c(c2-c2cc(OC)c(OC)c(OC)c2)CCCc2cnoc2-3)cc1	32.5%	53.6%	39.6%	43.2%	7.42% (active)	50.6%	10.4%	33.6%	37.1%	-0.67% (active)
C#CCOc1ccc(C(Nc2cc(Cl)ccc2Cl)c2nnnn2C2CCCCC2)cc1 (stereo not given)	88.6%	85.3%	87.4%	86.4%	88.3%	72.7%	69.9%	80.5%	90%	107%
CS(=O)c1nccc(-c2c(-c3ccc(F)c(OCCc4ccc(F)cc4)c3)nc3sccn23)n1 (stereo not given)	7.95% (active)	111%	65.4%	99.7%	59.1%	47.1%	-61.7% (active)	101%	95.3%	102%
Nc1n[nH]c2cccc(C#Cc3cccc(NC(=O)c4cccc(OC(F)(F)F)c4)c3)c12	35.1%	46.8%	77.3%	59.4%	58.1%	-9.3% (active)	49.2%	71.4%	65.3%	49%
Oc1ccccc1-c1nnc(SCc2ccc(O)c3ncccc23)o1	23.5%	67.5%	64.2%	31.1%	5.53% (active)	-8.17% (active)	20.7%	27.5%	32.2%	113%
COc1ccc(N)cc1C(=O)Nc1cccc(-c2cc(=O)c3c(OC)c(OC)c(OC)cc3o2)c1	63.7%	61.7%	72.5%	69.6%	61.5%	8.78% (active)	60.5%	69.3%	53.8%	84.7%
CC1OC(O[C@@H]2C(O)C(CO)OC(O[C@H]3COC(O[C@H]4CC[C@]5(C)[C@H]6CC[C@]78OC[C@@]9(CC[C@](C)(C=O)C[C@H]97)[C@H](O)C[C@@]8(C)[C@]6(C)CC[C@H]5C4(C)C)[C@@H](OC4OC(CO)[C@@H](O)[C@@H](O)[C@@H]4O)[C@@H]3O)[C@H]2OC2OC[C@@H](O)[C@@H](O)[C@@H]2O)[C@@H](O)[C@@H](O)[C@H]1O (stereo not given in full)	-15.2% (active)	-47.5% (active)	-35.3% (active)	-74.6% (active)	74.1%	15.5%	-55.4% (active)	-63.3% (active)	-53% (active)	-37.7% (active)
Cc1cc(Cl)cc(NS(=O)(=O)c2ccc(-c3cnc(C4CC4)o3)cc2)c1	35.7%	60.5%	46.7%	41.7%	16.2%	66.5%	17.9%	31.8%	49.4%	2.78% (active)
CCOC(=O)Nc1cccc(-n2cnc3cc(-c4ccc(O)cc4)ccc32)c1	32.3%	33.3%	47.3%	46.7%	4.77% (active)	116%	-12.7% (active)	28.3%	31.6%	-4.06% (active)
NC(=O)N1N=C(c2cc3ccccc3oc2=O)CC1c1cn(-c2ccccc2)nc1-c1ccc(Cl)cc1 (stereo not given)	41.8%	50.4%	52%	43.1%	22.2%	42.6%	45.2%	29.6%	39.3%	28.8%
CCN1C(=O)N(CC)C2C1NN=C1SC(c3ccccc3)=CC(=O)N12 (stereo not given)	33%	40.4%	50.6%	30.7%	6.45% (active)	44.3%	-42.6% (active)	36.3%	37.6%	-40.3% (active)
CC(=O)Nc1ccc(NC(=O)Nc2cccc(-c3nc(-c4ccc(NC(=O)c5cccnc5)cc4Cl)no3)c2)cc1C(F)(F)F	-63.3% (active)	-55.2% (active)	-34.2% (active)	-58.1% (active)	-64.9% (active)	-65.6% (active)	-46.3% (active)	-1.13% (active)	-35.6% (active)	-53.1% (active)
O=C(O)c1ccc(-n2cc(CNc3ccc(F)cc3)c(-c3ccc(C(F)(F)F)cc3)n2)cc1	93.3%	88.8%	89.9%	81.3%	84.4%	78.3%	93.8%	74%	105%	103%
NS(=O)(=O)c1ccc(Nc2nc(N/N=C/c3ccc(F)cc3)nc(Nc3ccccc3)n2)cc1	54.2%	50.8%	58.1%	17.9%	65.1%	63.5%	15.5%	7.78% (active)	58.8%	20.9%
Cc1ccccc1/C=C/c1nn2c(-c3ccoc3C)nnc2s1	97.8%	100%	99.4%	107%	102%	93.9%	92.4%	90%	90.8%	108%
COc1cc(/C=N/n2cnc3oc(-c4ccccc4)cc3c2=N)cc(CN2CCN(C)CC2)c1O	104%	87.3%	108%	88.1%	108%	74.9%	96.9%	94.3%	62.5%	80.9%
COc1ccc(-c2nc(SCC(C)C)nc(N/N=C\c3cccc([N+](=O)[O-])c3)c2C#N)cc1	46.4%	38%	38.3%	31.3%	14.1%	16.2%	59.4%	24.8%	4.44% (active)	85.8%
COc1cc(/C=N/n2cnc3oc(-c4ccccc4)cc3c2=N)cc(CN2CCCC2)c1O	103%	90.5%	96.7%	85.5%	-58.6% (active)	77.9%	96.4%	64.7%	-81% (active)	11.8%
CCN1C(=O)N(CC)C2SC(N/N=C/c3ccccc3F)=NC21 (stereo not given)	31.6%	45.1%	53.3%	30.9%	4.97% (active)	8.68% (active)	-35.6% (active)	27.3%	30.6%	-47.6% (active)
COc1ccc(-c2nn(-c3ccccc3)cc2/C=C/C(=O)c2ccc(NC(=O)CCCCCCC(=O)NO)cc2)cc1	113%	112%	96.3%	107%	108%	125%	92.4%	96%	69.8%	115%
Cn1ccnc1C(=O)/C=C/c1ccc(C(=O)Nc2ccc(NC(=O)CCNC(=O)c3csc(Br)n3)cc2)cc1	43.5%	84.5%	66.2%	62.6%	46.2%	103%	29%	64.5%	66.3%	85.7%
CCC(CC)N1C(=O)/C(=c2\sc3n(c2=O)C2C(NN=3)N(CC)C(=O)N2CC)c2ccccc21 (stereo not given)	7.64% (active)	53.6%	61%	29.6%	4.83% (active)	86.7%	20.1%	26%	34.9%	-13.2% (active)
COc1cc(C2CC(c3ccc(Nc4nc(NCCO)nc(Nc5ccc(Cl)cc5)n4)cc3)=Nc3c(N)nc(N)nc3N2)cc(OC)c1OC (stereo not given)	74%	81.7%	82.2%	43.3%	56.3%	43.5%	60.7%	103%	46.9%	90.4%
COc1ccc(-c2nnc(SCc3ccc(O)c4ncccc34)n2-c2ccccc2)cc1	17.6%	30.1%	19.8%	19.9%	2.93% (active)	-4.84% (active)	15.5%	26.4%	25.5%	68.6%
